Records with an inconclusive call do not appear. Calls of active or inactive are those of the source. How the source made its calls, unless noted: active means hit-call score of the fitted dose curve at least 0.9, where 1 is the maximum; inactive means score below 0.9.
How the values were obtained:
[1] = ATG_PBREM_CIS: Attagene CIS-FACTORIAL HepG2 Assay for human Phenobarbital-responsive Enhancer Module (PBREM) (AID 2282955); conditions: HepG2 PBREM cis-reporter, Attagene multiplexed transcription; actives raise or lower the signal
How it was run: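 Readout: reporter mRNA, fluorescent RT-PCR fragments separated by capillary electrophoresis. System: HepG2 transiently transfected with cis-regulated reporter units. Exposure: 24 h. Analysis: bidirectional, DMSO baseline.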

[2] = target: Paired box protein Pax-6 (Homo sapiens) (UniProt P26367); assay: ATG_Pax6_CIS: Attagene CIS-FACTORIAL HepG2 Assay for human Paired Box 6 (PAX6) (AID 2282956); conditions: HepG2 CIS-FACTORIAL PAX6 reporter transcription, RNA readout; actives raise or lower the signal
How it was run: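 Readout: reporter transcript fluorescence after RT-PCR and capillary electrophoresis. Cells: HepG2, transiently transfected with cis-regulated MRTUs. Exposure 24 h. Gain or loss of signal fitted bidirectionally relative to DMSO.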

[3] = ATG_PXRE_CIS: Attagene CIS-FACTORIAL HepG2 Assay for human Pregnane X Receptor Element (PXRE) (AID 2282957); conditions: HepG2 Attagene CIS-FACTORIAL PXRE reporter, mRNA; actives raise or lower the signal
How it was run: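 Read-out: fluorescence of reporter-specific RT-PCR products resolved by capillary electrophoresis, fitted bidirectionally relative to DMSO. Human HepG2 liver cells carried transfected cis-promoter reporter units and were exposed to chemicals for 24 h.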

[4] = ATG_PPRE_CIS: Attagene CIS-FACTORIAL HepG2 Assay for human Peroxisome Proliferator-activated Response Element (PPRE) (AID 2282958); conditions: HepG2 PPRE cis-element reporter, Attagene transcription factor profiling; actives raise or lower the signal
How it was run: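 After human HepG2 hepatoma cells were transiently transfected with cis-promoter reporter constructs, they were exposed to test chemicals for 24 hours. Reporter RNA was then reverse-transcribed, PCR-amplified, FAM-labeled, HpaI-digested and quantified by capillary electrophoresis.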

[5] = ATG_RORE_CIS: Attagene CIS-FACTORIAL HepG2 Assay for human RAR-related Orphan Receptor Element (RORE) (AID 2282959); conditions: HepG2 Attagene cis-factorial RORE reporter, mRNA; actives raise or lower the signal
How it was run: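 Measured here: transcript induction of a cis-regulated reporter in HepG2 cells transiently transfected via FuGene 6. After 24 h, RNA was processed by RT-PCR and fluorescent capillary electrophoresis; DMSO defined baseline activity.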

[6] = ATG_Sox_CIS: Attagene CIS-FACTORIAL HepG2 Assay for human SRY-box transcription factor (SOX) (AID 2282960); conditions: HepG2 Attagene cis-factorial SOX reporter, mRNA; actives raise or lower the signal
How it was run: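 Using transiently transfected HepG2 cells, reporter transcription driven by cis elements was assessed 24 h after dosing. Signal was fluorescence of capillary-separated RT-PCR products, with DMSO defining baseline activity.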

[7] = target: Transcription factor Sp1 (Homo sapiens) (UniProt P08047); assay: ATG_Sp1_CIS: Attagene CIS-FACTORIAL HepG2 Assay for human Specificity Protein 1 (Sp1) (AID 2282961); conditions: HepG2 Sp1 cis-reporter transcription, actives raise or lower the signal
How it was run: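 After transient transfection of HepG2 cells with cis-promoter reporter units and 24 h chemical treatment, reporter transcripts were quantified by RT-PCR and capillary electrophoresis fluorescence. Gain- and loss-of-signal fitted against DMSO.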

[8] = ATG_SREBP_CIS: Attagene CIS-FACTORIAL HepG2 Assay for human Sterol Regulatory Element Binding (SREBP) (AID 2282962); conditions: HepG2 Attagene cis-factorial SREBP reporter, mRNA; actives raise or lower the signal
How it was run: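 Readout: fluorescent reporter-transcript peaks resolved by capillary electrophoresis after RT-PCR. Cells were human HepG2 carrying transfected cis-promoter reporter constructs, dosed for 24 h. Gain or loss of signal was fitted against DMSO controls.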

[9] = target: Signal transducer and activator of transcription 3 (Homo sapiens) (UniProt P40763); assay: ATG_STAT3_CIS: Attagene CIS-FACTORIAL HepG2 Assay for human Signal Transducer and Activator of Transcription 3 (STAT3) (AID 2282963); conditions: HepG2, Attagene cis-factorial STAT3 reporter transcription; actives raise or lower the signal
How it was run: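 Fluorescence intensity of 6-FAM-labelled reporter fragments, separated by capillary electrophoresis after RT-PCR, gave the signal. Cells were HepG2 transfected with cis-element reporter units and treated 24 h; fitting was bidirectional relative to DMSO.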

[10] = ATG_TA_CIS: Attagene CIS-FACTORIAL HepG2 Assay for human TA Basal Promoter (AID 2282964); conditions: HepG2 Attagene CIS-factorial TA basal promoter reporter; actives raise or lower the signal
How it was run: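 Steps: transfect HepG2 with MRTUs; dose 24 h; isolate RNA, DNase-treat, reverse-transcribe; PCR and FAM-label reporter cDNA; digest with HpaI 2h at 37 C; run capillary electrophoresis. Activity fitted both directions against DMSO.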

[11] = ATG_TCF_b_cat_CIS: Attagene CIS-FACTORIAL HepG2 Assay for human T-Cell-Factor with beta-catenin (TCF/b-cat) (AID 2282965); conditions: HepG2 TCF/beta-catenin cis-reporter transcription, actives raise or lower the signal
How it was run: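 HepG2, transient MRTU transfection, cis-element-driven reporters (endogenous TFs). 24 h compound exposure. Readout: reporter mRNA by RT-PCR + 6-FAM primer extension, HpaI digest, capillary electrophoresis. Gain/loss fit vs DMSO baseline.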

[12] = ATG_TAL_CIS: Attagene CIS-FACTORIAL HepG2 Assay for human TAL Basal Promoter (AID 2282966); conditions: HepG2 Attagene cis-factorial TAL promoter reporter; actives raise or lower the signal;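 further: background control endpoint measuring basal TAL promoter reporter mRNA not a specific factor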
How it was run: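 HepG2, transient MRTU transfection, 24 h compound exposure; RNA → oligo(dT) RT → PCR → 6-FAM primer extension → HpaI digest → CE fluorescence. Bidirectional curve fit vs DMSO. Background-control readout.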

[13] = ATG_TGFb_CIS: Attagene CIS-FACTORIAL HepG2 Assay for human Transforming Growth Factor (TGF) (AID 2282967); conditions: HepG2 Attagene CIS TGFb reporter, mRNA transcription; actives raise or lower the signal
How it was run: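 Cells were dosed for 24 hours, after which total RNA was reverse-transcribed and reporter sequences amplified, labeled and sized by capillary electrophoresis. Activity was fitted in both directions against DMSO.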

[14] = ATG_VDRE_CIS: Attagene CIS-FACTORIAL HepG2 Assay for human Vitamin D Receptor Element (VDRE) (AID 2282968); conditions: HepG2 VDRE cis-reporter transcription, actives raise or lower the signal
How it was run: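 Compounds were applied for 24 h to HepG2 cells transfected with promoter-regulated reporter units. Total RNA was reverse-transcribed, and reporter amplicons were fluorescently labelled and sized by capillary electrophoresis.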

[15] = target: Nuclear receptor subfamily 1 group I member 3 (Homo sapiens) (UniProt Q14994); assay: ATG_CAR_TRANS: Attagene TRANS-FACTORIAL HepG2 Assay for human Constitutive Androstane Receptor (CAR) (AID 2282969; active means hit-call score of the fitted dose curve at least 0.9, where 1 is the maximum;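 further: activators raise reporter mRNA above DMSO so AC50 marks induction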); conditions: HepG2 Attagene TRANS-FACTORIAL CAR reporter
How it was run: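 Transiently transfected HepG2, multiplex TRANS reporters (CAR-Gal4 chimera driving GAL4-UAS reporter). 24 h dosing. Readout: reporter transcript by RT-PCR + capillary electrophoresis, fluorescence intensity; positive direction vs DMSO.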

[16] = target: Estrogen receptor (Homo sapiens) (UniProt P03372); assay: ATG_ERa_TRANS: Attagene TRANS-FACTORIAL HepG2 Assay for human Estrogen Receptor alpha (ERa) (AID 2282970; active means hit-call score of the fitted dose curve at least 0.9, where 1 is the maximum); conditions: HepG2 Attagene TRANS ERa GAL4 reporter, mRNA
How it was run: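 Reporter mRNA induction after 24 hours, detected by fluorescent RT-PCR and capillary electrophoresis, gives the read-out. Cells are HepG2 transiently transfected with GAL4-UAS reporter transcription units responding to chimeric NR-Gal4. Activity is taken as gain of signal over DMSO baseline.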

[17] = target: X-box-binding protein 1 (Homo sapiens) (UniProt P17861); assay: ATG_Xbp1_CIS: Attagene CIS-FACTORIAL HepG2 Assay for human X-box Binding Protein 1 (XBP1) (AID 2282972); conditions: HepG2 XBP1 cis-element reporter, Attagene multiplex; actives raise or lower the signal
How it was run: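 Read-out: fluorescent reporter mRNA fragments resolved by capillary electrophoresis after RT-PCR. Human HepG2 liver cells carried transfected cis-promoter reporter units and were exposed to chemicals for 24 hours. Gain or loss of signal fitted relative to DMSO baseline.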

[18] = ATG_M_19_TRANS: Attagene TRANS-FACTORIAL HepG2 Assay for M19 Transcription Factor (Internal Marker) (AID 2282974; active means hit-call score of the fitted dose curve at least 0.9, where 1 is the maximum); conditions: HepG2 Attagene TRANS-FACTORIAL M19 internal marker reporter
How it was run: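 Gain-of-signal in reporter mRNA, relative to DMSO, was scored from capillary electrophoresis fluorescence. HepG2 cells carried transiently transfected multiple reporter transcription units and were incubated with test chemicals for 24 h.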

[19] = ATG_GAL4_TRANS: Attagene TRANS-FACTORIAL HepG2 Assay for GAL4 (Internal Marker) (AID 2282976; active means hit-call score of the fitted dose curve at least 0.9, where 1 is the maximum); conditions: HepG2 Attagene TRANS GAL4 internal marker reporter
How it was run: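 RT-PCR/capillary electrophoresis readout of reporter mRNA. HepG2, transient MRTU transfection (GAL4-UAS reporters), 24 h compound exposure. Background-control endpoint, positive direction vs DMSO baseline.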

[20] = target: Steroid hormone receptor ERR1 (Homo sapiens) (UniProt P11474); assay: ATG_ERRa_TRANS: Attagene TRANS-FACTORIAL HepG2 Assay for human Estrogen-Related Receptor alpha (ERRa) (AID 2282971; active means hit-call score of the fitted dose curve at least 0.9, where 1 is the maximum); conditions: HepG2 Attagene TRANS reporter, ERRa transactivation
How it was run: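 Transfected HepG2, 24 h dosing, ERRa-Gal4 chimera driving GAL4-UAS reporter. Readout: reporter mRNA via RT-PCR plus capillary electrophoresis (fluorescence). Positive direction vs DMSO control.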

Measured: AC50

Sequence of Transcription factor Sp1 (Homo sapiens) (P08047 whole entry, looked up): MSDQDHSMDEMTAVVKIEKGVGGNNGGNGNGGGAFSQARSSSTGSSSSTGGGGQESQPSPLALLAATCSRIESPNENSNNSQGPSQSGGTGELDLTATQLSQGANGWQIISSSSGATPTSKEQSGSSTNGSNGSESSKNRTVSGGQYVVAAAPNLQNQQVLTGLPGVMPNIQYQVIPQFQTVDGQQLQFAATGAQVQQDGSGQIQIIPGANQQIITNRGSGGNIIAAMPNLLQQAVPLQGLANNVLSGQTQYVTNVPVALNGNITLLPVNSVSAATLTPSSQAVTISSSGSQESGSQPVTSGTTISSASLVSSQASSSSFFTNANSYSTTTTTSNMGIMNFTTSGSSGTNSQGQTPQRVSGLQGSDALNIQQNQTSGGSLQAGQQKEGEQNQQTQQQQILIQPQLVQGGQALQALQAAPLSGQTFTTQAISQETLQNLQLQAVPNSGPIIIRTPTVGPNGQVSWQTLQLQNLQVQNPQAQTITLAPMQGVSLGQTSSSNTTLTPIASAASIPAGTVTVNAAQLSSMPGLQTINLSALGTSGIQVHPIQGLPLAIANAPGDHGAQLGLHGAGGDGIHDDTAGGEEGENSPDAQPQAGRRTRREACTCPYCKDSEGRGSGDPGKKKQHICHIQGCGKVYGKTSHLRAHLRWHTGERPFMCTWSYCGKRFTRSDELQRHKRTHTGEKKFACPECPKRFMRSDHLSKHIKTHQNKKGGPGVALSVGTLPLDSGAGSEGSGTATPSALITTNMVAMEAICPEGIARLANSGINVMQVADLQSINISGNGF
Sequence of Nuclear receptor subfamily 1 group I member 3 (Homo sapiens) (Q14994 whole entry, looked up, the tested form may be a part): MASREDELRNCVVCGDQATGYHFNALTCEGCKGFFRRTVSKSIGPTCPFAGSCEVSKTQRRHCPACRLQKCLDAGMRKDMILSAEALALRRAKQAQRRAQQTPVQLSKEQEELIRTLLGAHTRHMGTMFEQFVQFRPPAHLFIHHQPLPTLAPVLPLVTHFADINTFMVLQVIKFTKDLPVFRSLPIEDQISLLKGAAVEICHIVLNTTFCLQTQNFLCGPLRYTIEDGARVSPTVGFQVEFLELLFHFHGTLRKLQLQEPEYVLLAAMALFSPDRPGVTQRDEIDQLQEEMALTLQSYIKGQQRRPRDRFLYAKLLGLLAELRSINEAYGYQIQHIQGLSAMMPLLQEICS
Sequence of X-box-binding protein 1 (Homo sapiens) (P17861 whole entry, looked up, the tested form may be a part): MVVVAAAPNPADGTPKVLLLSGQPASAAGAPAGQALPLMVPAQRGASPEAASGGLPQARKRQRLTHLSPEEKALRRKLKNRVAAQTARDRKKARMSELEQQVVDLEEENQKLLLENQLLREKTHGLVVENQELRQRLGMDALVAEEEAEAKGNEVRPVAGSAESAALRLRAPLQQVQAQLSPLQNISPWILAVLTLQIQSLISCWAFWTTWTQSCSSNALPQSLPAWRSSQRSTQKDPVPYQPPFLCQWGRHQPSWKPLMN
Sequence of Estrogen receptor (Homo sapiens) (P03372 whole entry, looked up, the tested form may be a part): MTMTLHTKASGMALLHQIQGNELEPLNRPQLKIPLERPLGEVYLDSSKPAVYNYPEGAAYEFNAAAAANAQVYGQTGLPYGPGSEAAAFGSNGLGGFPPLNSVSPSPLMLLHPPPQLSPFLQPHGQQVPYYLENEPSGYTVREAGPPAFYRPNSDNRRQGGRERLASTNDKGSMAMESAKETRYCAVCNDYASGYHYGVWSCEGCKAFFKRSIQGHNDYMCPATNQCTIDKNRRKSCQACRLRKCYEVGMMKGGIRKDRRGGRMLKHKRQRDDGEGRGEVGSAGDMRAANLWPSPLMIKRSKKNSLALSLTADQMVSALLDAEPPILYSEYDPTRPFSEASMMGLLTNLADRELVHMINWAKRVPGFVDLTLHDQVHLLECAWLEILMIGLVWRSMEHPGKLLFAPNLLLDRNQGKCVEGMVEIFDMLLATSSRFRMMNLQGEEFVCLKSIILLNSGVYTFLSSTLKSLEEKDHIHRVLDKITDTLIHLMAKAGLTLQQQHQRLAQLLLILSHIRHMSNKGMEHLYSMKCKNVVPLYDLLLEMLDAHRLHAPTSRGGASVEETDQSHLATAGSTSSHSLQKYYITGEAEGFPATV
Sequence of Signal transducer and activator of transcription 3 (Homo sapiens) (P40763 whole entry, looked up, the tested form may be a part): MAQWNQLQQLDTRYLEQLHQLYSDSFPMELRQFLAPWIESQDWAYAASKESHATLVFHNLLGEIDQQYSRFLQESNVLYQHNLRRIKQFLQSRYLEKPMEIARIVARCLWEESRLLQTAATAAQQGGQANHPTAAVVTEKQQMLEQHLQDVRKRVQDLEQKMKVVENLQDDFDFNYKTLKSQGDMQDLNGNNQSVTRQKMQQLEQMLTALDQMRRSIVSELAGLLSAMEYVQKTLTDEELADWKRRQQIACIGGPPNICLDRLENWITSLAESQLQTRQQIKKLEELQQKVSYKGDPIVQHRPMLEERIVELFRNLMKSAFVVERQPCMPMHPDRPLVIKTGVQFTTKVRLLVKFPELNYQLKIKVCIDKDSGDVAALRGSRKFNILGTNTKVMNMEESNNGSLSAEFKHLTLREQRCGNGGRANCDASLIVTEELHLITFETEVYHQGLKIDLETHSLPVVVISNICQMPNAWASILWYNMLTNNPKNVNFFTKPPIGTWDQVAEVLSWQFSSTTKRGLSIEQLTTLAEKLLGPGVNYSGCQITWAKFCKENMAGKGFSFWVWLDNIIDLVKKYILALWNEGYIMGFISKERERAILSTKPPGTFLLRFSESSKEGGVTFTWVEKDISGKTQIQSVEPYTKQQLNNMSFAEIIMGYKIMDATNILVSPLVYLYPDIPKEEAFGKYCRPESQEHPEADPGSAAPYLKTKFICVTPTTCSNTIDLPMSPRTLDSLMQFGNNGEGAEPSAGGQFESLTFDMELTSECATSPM
Sequence of Paired box protein Pax-6 (Homo sapiens) (P26367 whole entry, looked up): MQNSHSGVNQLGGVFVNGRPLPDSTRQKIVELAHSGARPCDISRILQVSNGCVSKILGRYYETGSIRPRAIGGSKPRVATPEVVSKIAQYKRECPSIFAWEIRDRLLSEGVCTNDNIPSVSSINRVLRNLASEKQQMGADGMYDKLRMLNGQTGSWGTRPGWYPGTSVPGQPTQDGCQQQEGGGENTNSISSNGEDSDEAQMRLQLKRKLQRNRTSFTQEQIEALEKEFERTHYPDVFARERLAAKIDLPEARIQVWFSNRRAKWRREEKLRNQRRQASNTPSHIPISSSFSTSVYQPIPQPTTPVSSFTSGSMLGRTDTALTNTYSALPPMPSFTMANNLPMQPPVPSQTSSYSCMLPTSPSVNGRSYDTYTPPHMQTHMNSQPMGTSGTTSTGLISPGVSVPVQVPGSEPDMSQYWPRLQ
Sequence of Steroid hormone receptor ERR1 (Homo sapiens) (P11474 whole entry, looked up, the tested form may be a part): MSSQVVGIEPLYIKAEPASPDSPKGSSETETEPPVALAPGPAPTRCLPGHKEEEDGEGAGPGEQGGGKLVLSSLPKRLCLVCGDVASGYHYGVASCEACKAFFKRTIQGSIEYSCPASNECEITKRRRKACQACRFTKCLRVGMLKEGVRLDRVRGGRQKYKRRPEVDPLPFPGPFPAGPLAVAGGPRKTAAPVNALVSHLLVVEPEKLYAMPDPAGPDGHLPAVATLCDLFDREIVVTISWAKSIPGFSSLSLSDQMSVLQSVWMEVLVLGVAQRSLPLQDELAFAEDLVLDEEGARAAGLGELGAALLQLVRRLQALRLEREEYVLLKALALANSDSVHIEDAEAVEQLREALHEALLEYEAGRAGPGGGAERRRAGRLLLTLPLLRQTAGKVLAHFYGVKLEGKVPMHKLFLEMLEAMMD

c1ccc2c(c1)-c1ccc3ccc4cccc5cc-2c1c3c45
inactive: [1] | [2] | [4] | [6] | [7] | [8] | [9] | [10] | [11] | [12] | [13] | [14] | [15] | [17]
active: [3] 1.02 µM | [5] 163 nM | [16] 422 nM

CC(=O)C1=C(C)[C@@H]2C[C@@]3(C1)[C@H](C)CC[C@H]3C2(C)C
active: [1] 161 µM | [3] 1.91 µM | [7] 50.5 µM | [8] 71.8 µM | [9] 150 µM | [10] 159 µM | [11] 77.7 µM | [14] 161 µM | [16] 2650 nM
inactive: [2] | [4] | [5] | [6] | [12] | [13] | [17] | [18]

CCCC[N+](C)(CCCC)CCCC
inactive: [1] | [2] | [3] | [4] | [5] | [6] | [7] | [8] | [9] | [10] | [11] | [12] | [13] | [14] | [15] | [17] | [18] | [19]

CC(=O)Oc1c(C)c(C)c2c(c1C)CC[C@@](C)(CCC[C@H](C)CCC[C@H](C)CCCC(C)C)O2
inactive: [1] | [2] | [3] | [4] | [5] | [6] | [7] | [8] | [9] | [10] | [11] | [12] | [13] | [14] | [16] | [20] | [17] | [18]

CCC(C)(C)c1cc(O)c(C(C)(C)CC)cc1O
inactive: [1] | [3] | [4] | [5] | [9] | [10] | [12]
active: [2] 68.9 µM | [6] 100 µM | [7] 4.19 µM | [8] 4.61 µM | [11] 27.4 µM | [13] 146 µM | [14] 19.8 µM

CCCCCCCCCCCCS
active: [3] 33.4 µM | [8] 33.4 µM | [14] 42.5 µM | [18] 5.01 µM
inactive: [1] | [2] | [4] | [5] | [6] | [7] | [9] | [10] | [11] | [12] | [13] | [15] | [17] | [19]

CC(=N[Si](C)(C)C)O[Si](C)(C)C
inactive: [1] | [2] | [3] | [4] | [5] | [6] | [7] | [8] | [9] | [10] | [11] | [12] | [13] | [14] | [16] | [17] | [18] | [19]

From PubChem BioAssay (EPA / NIEHS)
